# The panel holds about 83,000 compounds, 20% with a hit somewhere; the sample as a whole holds those more often.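 Single-dose data. Exposure time 48 hours. Values below 10 considered active.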 A number with no mark means an inactive call. Active and inactive are the calls of the source.
# Tested on: HL-60(TB) leukemia
# Test: NCI-60 one-dose screen, 48 h (100 = growth as untreated, 0 = no growth, -100 = all killed)
# Details: 10 µM unless noted
row,SMILES,growth
1,CCCn1cnc2c(c1=N)C(c1ccc(F)cc1)c1sc3c(F)cccc3c1O2 (stereo unspecified),3.36% (active)
2,C=C1C(=O)O[C@H]2[C@H]1CC/C(CNC(=O)c1cc3cc(OC)ccc3[nH]1)=C\CC[C@@]1(C)O[C@@H]21,-21.3% (active)
3,Fc1ccc2nc3c(cc2c1)CSc1nnc(-c2ccc[nH]c2=S)n1N3,106%
4,O=c1oc2ccc(I)cc2c(=O)n1-c1ccc(F)cc1F,-4.05% (active)
5,Cc1ccc(Nc2cc(C)nc(NCCCNc3ccnc4cc(Cl)ccc34)n2)cc1,-73% (active)
6,NC(=O)c1cnc(Nc2cccc(N)c2)nc1NCCCNC(=O)C1CCC1,55.2%
7,Nc1ncnc(Nc2ccc(C(F)(F)F)cc2)n1,89.2%
8,O=C(Nc1ccc(Cl)cc1F)c1cc(Cl)ccc1O,-48% (active)
9,COc1cc(-c2nc3ccccc3o2)cc(CN2CCN(c3ccccc3)CC2)c1O,71.3%
10,CC(O)CNC(Cc1ccccc1)c1ccc2c(c1)OCO2 (stereo unspecified),96.3%
11,CCCCCCCCCCCCCCCCCCOc1ccccc1CC(=O)OCC[N+](CC)(CC)CC,-20.7% (active)
12,CCOC(=O)C(C(=O)OCC)C1CCCCC1,105%
13,CCN(CC)CCCNc1cccc2c(C)cc(OC)nc12,106%
14,O=C(N/N=C\c1ccccc1O)C1CC1,101%
15,COc1cccc(-c2nn(C)c3sc(C(=O)NCCN4CCN(c5ccccc5F)CC4)cc23)c1,8.08% (active)
16,COc1cc(C(=O)/C=C/c2sc(Cl)nc2Cl)cc(OC)c1OC,23.4%

# Reference: PubChem BioAssay (NCI)
